Test results reported in the supplement of paper PMC10849652.
About 7,900 targets were measured; listed, in parts, are those with a hit and a random draw of the rest. About 0.6% of all pairs of compound and target were hits.

Experiments:
Experiment in all cases: log2 fold change, soluble protein after heating vs DMSO (PISA); higher = thermal stabilisation; K562 cells, 10 uM, 30 min; active = over 0.2 and 3.5 SD of the protein, either way, in both replicates (recomputed)
[1] = compound: CS(=O)(=O)c1ccc(-c2cnc(N)c(C(=O)Nc3ccccc3)n2)cc1
Outline: (§1)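 K562 cells at 2×10^6 cells/mL were given 10 μM compound for 30 min. Aliquots then went through 3 min of heating across 48°C-58°C, were pooled, and were extracted in PBS with 0.5% NP-40 at 4°C, and the supernatant after 21,000xg for 90 min was quantified by TMTpro 16plex LC-MS/MS with channel sums equalised. Thermal stability relative to control samples, from duplicates, is given as log2 fold change.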

[2] = compound: C[C@@H](Oc1cc(-c2cnn(C3CCNCC3)c2)cnc1N)c1c(Cl)ccc(F)c1Cl [crizotinib]
Outline: as §1

[3] = compound: C[C@@H]1COCCN1C2=NC(=NC(=C2)C3(CC3)S(=O)(=O)C)C4=C5C=CNC5=CC=C4
Outline: as §1

[4] = compound: C[C@H](C1=CC=C(C=C1)C(=O)NC2=C3C=CNC3=NC=C2)N
Outline: as §1

[5] = compound: C[C@H](Nc1ncnc2nc[nH]c12)c1cc2cccc(Cl)c2c(=O)n1-c1ccccc1 [duvelisib]
Outline: as §1

[6] = compound: Cc1cc(Nc2cc(CN3CCOCC3)c3nc(C)c(Cc4ccc(Cl)cc4F)n3n2)n[nH]1 [gandotinib]
Outline: as §1

[7] = compound: Cc1cc(Nc2cc(N3CCN(C)CC3)nc(Sc3ccc(NC(=O)C4CC4)cc3)n2)n[nH]1 [tozasertib]
Outline: as §1

[8] = compound: Cc1cc(SCc2sc(-c3ccc(C(F)(F)F)cc3)nc2C)ccc1OCC(=O)O
Outline: as §1

[9] = compound: Cc1ccc(-n2nc(C(C)(C)C)cc2NC(=O)Nc2ccc(OCCN3CCOCC3)c3ccccc23)cc1 [doramapimod]
Outline: as §1

[10] = compound: Cc1ccc(C(=O)N(CCCN)[C@@H](c2nc3cc(Cl)ccc3c(=O)n2Cc2ccccc2)C(C)C)cc1 [ispinesib]
Outline: as §1

Measured: log2 fold change

TMEM161B (UniProt Q8NDZ6)
inactive: [1] 0.026 | [2] -0.096 | [3] 0.004 | [4] 0.002 | [5] 0.128 | [6] -0.156 | [7] 0.063 | [8] 0.11 | [9] -0.024 | [10] -0.055

WASHC2A (UniProt Q641Q2)
active: [2] -0.28
inactive: [1] 0.025 | [3] -0.033 | [4] 0.137 | [5] -0.061 | [6] 0.012 | [7] 0.062 | [8] -0.047 | [9] 0.062 | [10] -0.229

TMEM192 (UniProt Q8IY95)
inactive: [1] 0.074 | [3] 0.043 | [4] 0.04 | [5] 0.026 | [6] 0.059 | [7] -0.008 | [8] -0.022 | [9] 0.024
active: [2] -0.45 | [10] -0.318

WEE1 (UniProt P30291)
active: [3] -1.07
inactive: [1] -0.3 | [2] -0.025 | [4] 0.094 | [5] 0.026 | [6] 0.247 | [7] -0.5 | [8] -0.049 | [9] 0.026 | [10] 0.046

UFL1 (UniProt O94874)
inactive: [1] 0.05 | [2] -0.053 | [3] -0.043 | [4] 0.067 | [5] 0.005 | [6] -0.069 | [7] -0.016 | [8] 0.106 | [9] -0.02 | [10] -0.025

TMEM263 (UniProt Q8WUH6)
active: [2] -0.717 | [10] -0.936
inactive: [1] 0.03 | [3] -0.029 | [4] 0.018 | [5] -0.007 | [6] -0.385 | [7] -0.019 | [8] 0.046 | [9] -0.075

TMEM161A (UniProt Q9NX61)
inactive: [1] -0.038 | [2] -0.026 | [3] -0.006 | [4] 0.001 | [5] -0.032 | [6] -0.156 | [7] -0.145 | [8] 0.051 | [9] -0.023 | [10] -0.251

TRMT2A (UniProt Q8IZ69)
inactive: [1] -0.034 | [2] -0.016 | [3] -0.072 | [4] 0.152 | [5] -0.041 | [6] 0.019 | [7] 0.063 | [8] 0.045 | [9] 0.07 | [10] -0.122

TOMM20 (UniProt Q15388)
inactive: [1] -0.068 | [2] -0.019 | [3] 0.058 | [4] -0.06 | [5] 0.016 | [6] 0.116 | [7] -0.042 | [8] -0.062 | [9] -0.025
active: [10] -0.358

VPS13B (UniProt Q7Z7G8)
Sequence of UniProt Q7Z7G8 (Q7Z7G8 whole entry, looked up): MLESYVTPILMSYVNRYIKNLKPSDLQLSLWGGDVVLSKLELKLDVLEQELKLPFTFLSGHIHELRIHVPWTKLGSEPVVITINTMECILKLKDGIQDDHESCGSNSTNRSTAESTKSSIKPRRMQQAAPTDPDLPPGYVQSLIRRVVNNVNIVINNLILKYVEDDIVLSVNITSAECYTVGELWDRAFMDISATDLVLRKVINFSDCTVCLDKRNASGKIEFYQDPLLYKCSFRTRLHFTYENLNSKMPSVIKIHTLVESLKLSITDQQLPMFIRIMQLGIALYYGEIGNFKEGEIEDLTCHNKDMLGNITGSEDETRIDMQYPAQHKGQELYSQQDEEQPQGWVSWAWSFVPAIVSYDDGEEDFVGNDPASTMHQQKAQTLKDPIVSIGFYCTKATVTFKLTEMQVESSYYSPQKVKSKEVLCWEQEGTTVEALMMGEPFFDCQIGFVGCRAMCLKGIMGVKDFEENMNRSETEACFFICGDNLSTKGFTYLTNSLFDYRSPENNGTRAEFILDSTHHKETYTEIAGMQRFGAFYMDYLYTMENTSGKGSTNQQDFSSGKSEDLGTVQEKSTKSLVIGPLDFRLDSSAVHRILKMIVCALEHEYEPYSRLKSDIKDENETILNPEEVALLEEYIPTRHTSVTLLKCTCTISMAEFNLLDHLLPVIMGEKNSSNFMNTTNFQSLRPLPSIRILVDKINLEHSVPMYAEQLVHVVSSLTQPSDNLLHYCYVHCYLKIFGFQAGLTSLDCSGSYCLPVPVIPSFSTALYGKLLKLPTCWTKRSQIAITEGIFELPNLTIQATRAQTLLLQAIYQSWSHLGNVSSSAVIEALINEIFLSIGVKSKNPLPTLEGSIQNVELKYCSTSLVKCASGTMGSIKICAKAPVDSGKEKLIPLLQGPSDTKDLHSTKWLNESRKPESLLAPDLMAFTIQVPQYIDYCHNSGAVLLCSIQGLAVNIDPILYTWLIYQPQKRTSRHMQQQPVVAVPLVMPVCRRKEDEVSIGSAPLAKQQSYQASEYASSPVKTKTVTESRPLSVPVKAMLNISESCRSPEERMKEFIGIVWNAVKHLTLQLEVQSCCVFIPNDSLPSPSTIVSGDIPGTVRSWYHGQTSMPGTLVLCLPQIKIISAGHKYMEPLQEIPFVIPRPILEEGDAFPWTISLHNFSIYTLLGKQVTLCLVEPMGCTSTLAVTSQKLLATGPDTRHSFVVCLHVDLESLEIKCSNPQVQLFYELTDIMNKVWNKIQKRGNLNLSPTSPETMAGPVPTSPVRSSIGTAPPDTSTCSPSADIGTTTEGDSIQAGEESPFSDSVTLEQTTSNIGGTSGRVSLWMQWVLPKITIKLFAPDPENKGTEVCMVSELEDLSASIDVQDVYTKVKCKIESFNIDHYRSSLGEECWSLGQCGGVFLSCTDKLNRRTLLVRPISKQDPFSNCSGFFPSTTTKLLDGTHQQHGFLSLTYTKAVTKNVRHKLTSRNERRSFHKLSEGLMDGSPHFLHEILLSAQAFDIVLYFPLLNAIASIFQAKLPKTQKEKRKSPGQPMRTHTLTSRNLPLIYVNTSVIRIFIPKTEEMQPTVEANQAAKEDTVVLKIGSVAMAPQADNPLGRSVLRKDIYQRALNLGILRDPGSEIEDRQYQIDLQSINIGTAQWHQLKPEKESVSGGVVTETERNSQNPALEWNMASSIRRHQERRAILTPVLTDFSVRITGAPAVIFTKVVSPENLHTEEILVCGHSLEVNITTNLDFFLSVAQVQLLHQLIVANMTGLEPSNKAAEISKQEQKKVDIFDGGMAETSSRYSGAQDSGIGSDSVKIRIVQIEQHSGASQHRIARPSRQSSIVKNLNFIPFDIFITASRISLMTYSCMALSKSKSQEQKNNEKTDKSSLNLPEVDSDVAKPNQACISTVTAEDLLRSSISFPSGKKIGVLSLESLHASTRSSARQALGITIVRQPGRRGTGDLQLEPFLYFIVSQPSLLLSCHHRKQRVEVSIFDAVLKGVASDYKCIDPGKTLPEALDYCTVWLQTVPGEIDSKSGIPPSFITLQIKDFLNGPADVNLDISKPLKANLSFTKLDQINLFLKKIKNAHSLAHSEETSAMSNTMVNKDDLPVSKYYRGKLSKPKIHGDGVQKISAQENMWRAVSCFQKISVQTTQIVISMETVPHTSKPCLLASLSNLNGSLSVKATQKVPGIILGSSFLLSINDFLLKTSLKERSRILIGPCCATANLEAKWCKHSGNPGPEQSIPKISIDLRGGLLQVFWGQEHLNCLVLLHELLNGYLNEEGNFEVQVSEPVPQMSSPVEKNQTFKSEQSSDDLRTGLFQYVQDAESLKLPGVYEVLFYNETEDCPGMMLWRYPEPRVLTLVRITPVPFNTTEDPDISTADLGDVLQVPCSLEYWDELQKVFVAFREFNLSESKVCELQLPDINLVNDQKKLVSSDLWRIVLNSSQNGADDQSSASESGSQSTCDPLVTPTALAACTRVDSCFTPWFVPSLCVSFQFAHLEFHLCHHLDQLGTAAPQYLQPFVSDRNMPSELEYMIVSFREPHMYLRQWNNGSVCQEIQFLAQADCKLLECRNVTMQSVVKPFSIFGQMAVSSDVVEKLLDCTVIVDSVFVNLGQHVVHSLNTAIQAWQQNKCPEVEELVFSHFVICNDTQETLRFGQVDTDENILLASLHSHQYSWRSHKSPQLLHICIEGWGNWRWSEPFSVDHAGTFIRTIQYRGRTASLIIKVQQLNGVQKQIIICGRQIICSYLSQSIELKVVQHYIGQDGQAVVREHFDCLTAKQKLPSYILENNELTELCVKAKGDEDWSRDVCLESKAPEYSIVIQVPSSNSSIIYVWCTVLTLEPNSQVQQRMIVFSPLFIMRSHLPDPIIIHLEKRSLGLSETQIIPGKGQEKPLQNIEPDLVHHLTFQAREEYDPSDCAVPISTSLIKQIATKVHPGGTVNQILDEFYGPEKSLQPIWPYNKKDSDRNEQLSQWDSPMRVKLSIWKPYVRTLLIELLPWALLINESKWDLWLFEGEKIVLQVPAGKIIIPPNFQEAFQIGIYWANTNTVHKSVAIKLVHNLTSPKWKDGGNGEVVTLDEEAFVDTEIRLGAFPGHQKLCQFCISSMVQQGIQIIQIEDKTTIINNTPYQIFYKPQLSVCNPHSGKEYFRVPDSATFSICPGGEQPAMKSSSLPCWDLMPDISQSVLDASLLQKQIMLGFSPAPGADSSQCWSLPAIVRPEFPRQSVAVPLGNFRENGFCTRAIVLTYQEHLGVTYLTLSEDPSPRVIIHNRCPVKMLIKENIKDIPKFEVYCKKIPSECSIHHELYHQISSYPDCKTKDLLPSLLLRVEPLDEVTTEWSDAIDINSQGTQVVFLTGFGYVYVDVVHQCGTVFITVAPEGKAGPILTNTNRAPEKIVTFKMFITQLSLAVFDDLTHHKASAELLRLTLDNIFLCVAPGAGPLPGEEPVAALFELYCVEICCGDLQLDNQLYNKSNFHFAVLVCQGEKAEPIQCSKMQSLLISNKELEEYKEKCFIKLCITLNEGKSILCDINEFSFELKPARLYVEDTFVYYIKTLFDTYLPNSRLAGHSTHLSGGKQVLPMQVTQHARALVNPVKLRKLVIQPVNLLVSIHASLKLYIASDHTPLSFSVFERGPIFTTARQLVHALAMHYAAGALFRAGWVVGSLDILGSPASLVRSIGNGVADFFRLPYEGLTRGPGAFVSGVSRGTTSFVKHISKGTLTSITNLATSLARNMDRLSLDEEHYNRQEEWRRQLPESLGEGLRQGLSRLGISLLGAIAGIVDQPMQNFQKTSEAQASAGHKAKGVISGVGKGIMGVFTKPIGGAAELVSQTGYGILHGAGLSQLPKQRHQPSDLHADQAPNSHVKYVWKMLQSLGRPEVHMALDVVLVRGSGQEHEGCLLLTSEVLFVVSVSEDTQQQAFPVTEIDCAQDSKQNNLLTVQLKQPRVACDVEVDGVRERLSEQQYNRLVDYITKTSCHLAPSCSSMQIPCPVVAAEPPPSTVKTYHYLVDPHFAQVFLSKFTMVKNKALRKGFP
inactive: [1] 0.023 | [2] 0.015 | [3] 0.045 | [4] -0.033 | [5] -0.064 | [6] -0.062 | [7] -0.01 | [8] 0.015 | [9] 0.028 | [10] -0.134

XPOT (UniProt O43592)
inactive: [1] 0.009 | [2] -0.123 | [3] 0.024 | [4] -0.001 | [5] 0.005 | [6] -0.177 | [7] 0.15 | [8] 0.068 | [9] -0.011 | [10] -0.12

TTI1 (UniProt O43156)
inactive: [1] 0.075 | [2] -0.143 | [3] 0.003 | [4] 0.059 | [5] -0.03 | [6] -0.119 | [7] 0.041 | [8] 0.033 | [9] 0.059 | [10] -0.204

TNPO2 (UniProt O14787)
Sequence of UniProt O14787 (O14787 whole entry, looked up): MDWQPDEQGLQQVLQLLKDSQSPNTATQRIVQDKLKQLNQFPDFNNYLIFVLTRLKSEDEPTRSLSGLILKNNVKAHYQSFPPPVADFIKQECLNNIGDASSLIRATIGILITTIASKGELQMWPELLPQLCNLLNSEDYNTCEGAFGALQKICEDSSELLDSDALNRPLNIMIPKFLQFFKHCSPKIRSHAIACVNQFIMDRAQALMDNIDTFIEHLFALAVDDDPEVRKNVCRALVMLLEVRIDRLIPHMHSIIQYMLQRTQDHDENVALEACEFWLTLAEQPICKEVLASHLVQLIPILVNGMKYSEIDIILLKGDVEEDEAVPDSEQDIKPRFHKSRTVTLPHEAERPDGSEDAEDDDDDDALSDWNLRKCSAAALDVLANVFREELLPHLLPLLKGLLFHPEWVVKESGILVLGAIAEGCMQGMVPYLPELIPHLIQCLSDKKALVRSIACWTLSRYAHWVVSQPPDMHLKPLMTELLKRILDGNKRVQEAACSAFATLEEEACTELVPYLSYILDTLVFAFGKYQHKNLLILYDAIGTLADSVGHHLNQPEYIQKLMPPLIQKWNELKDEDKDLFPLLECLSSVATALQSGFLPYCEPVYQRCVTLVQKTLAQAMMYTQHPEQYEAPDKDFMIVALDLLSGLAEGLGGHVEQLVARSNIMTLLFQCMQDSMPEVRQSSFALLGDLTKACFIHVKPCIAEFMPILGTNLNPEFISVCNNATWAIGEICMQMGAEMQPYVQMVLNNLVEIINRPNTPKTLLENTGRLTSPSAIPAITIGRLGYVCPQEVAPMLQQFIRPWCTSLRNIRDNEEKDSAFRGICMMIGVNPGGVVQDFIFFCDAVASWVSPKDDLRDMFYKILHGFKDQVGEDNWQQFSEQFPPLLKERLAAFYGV
inactive: [1] 0.019 | [2] -0.153 | [3] 0.046 | [4] -0.037 | [5] 0.03 | [6] -0.059 | [7] 0.077 | [8] 0.048 | [9] 0.011 | [10] -0.14

U2AF1 isoform 2 (UniProt Q01081)
inactive: [1] -0.046 | [2] 0.067 | [3] 0.03 | [4] -0.134 | [5] 0.044 | [6] -0.005 | [7] 0.05 | [8] 0.114 | [9] -0.143 | [10] 0

USP24 (UniProt Q9UPU5)
inactive: [1] 0.062 | [2] 0.204 | [4] 0.015 | [5] 0.219 | [6] -0.213 | [7] 0.045 | [8] -0.017 | [9] -0.041 | [10] 0.115
active: [3] 0.396

UBE2S (UniProt Q16763)
Sequence of UniProt Q16763 (Q16763 whole entry, looked up): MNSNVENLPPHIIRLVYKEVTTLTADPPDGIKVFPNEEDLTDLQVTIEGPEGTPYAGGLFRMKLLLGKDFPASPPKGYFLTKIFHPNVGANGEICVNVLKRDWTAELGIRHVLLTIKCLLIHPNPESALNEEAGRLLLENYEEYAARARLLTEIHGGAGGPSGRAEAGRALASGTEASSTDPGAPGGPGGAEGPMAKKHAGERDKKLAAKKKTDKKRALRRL
inactive: [1] 0.014 | [2] 0.079 | [3] 0.003 | [4] -0.067 | [5] 0.042 | [6] -0.015 | [7] 0.025 | [8] 0.002 | [9] 0.024 | [10] 0.1
